{
  "source": "PubChem BioAssay AID1745850",
  "about": "(National Center for Advancing Translational Sciences (NCATS), 2022)",
  "note": "The whole screen tested about 2,100 compounds, of which about 260 (12%) were called active. Another 58% or so got no clear call; they are omitted. The list shows a part of the results. A number with no mark means an inactive call. The call rests on the fitted dose curve; in most records, active means well fitted cell-killing curve with a large enough effect; inconclusive means small, poorly fitted or top-dose-only effect, or effect the other way; inactive means flat fitted curve, though single readings scatter. Potency means the concentration at half of the fitted maximal effect.",
  "data": [
    {"assay": "Viability Counterscreen for Confirmatory qHTS for Inhibitors of ATXN expression; further: nearly all actives have a fitted effect of over 50% in size", "conditions": "HEK-293 ATXN2-luc cells viability, CellTiter-Fluor, 24 h; activity change, negative = cytotoxicity: at the top concentration", "summary_of_the_method": "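Cells with an ATXN2-luciferase reporter were dosed in a dilution series for 24 h at 37 degrees C. Viability was read first with Gly-Phe-AFC at 25 uM final (fluorescence, ex 405/em 540), then SteadyGlo luminescence. Medium-only wells defined 100% inhibition.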", "values": [
      {"compound": "NCCCCCc1nnc(SCc2ccccc2Cl)o1", "activity change, negative = cytotoxicity": "-25.5%"},
      {"compound": "O=C(C1CC(=O)N(c2ccc3c(c2)OCCO3)C1)N1CCN(c2ccccc2)CC1", "note": "(stereo not drawn)", "activity change, negative = cytotoxicity": "-6.33%"},
      {"compound": "Cc1cc(C)c(C(O)c2ncc(-c3cccc4ccccc34)[nH]2)c(C)c1", "note": "(stereo not drawn)", "activity change, negative = cytotoxicity": "-7.41%"},
      {"compound": "Cc1ccc2nc3cc([N+](=O)[O-])cc([N+](=O)[O-])c3cc2c1", "Potency": "17.8 µM (active)"},
      {"compound": "O=C1C(Cl)=C(N2CCC(C(=O)O)CC2)C(=O)c2ccccc21", "activity change, negative = cytotoxicity": "-25% [at 57.5 µM]"},
      {"compound": "O=c1c2c3c(sc2ncn1/N=C/c1ccc([N+](=O)[O-])o1)CCCC3", "Potency": "3.55 µM (active)"},
      {"compound": "CC(C)(C)c1ccc(OCCn2nc(C(=O)O)c3ccccc3c2=O)cc1", "activity change, negative = cytotoxicity": "-26.5% [at 57.5 µM]"},
      {"compound": "CCCCn1c(/C=N/Nc2nc3ccccc3[nH]2)nc2ccccc21", "activity change, negative = cytotoxicity": "-8.13%"},
      {"compound": "CCc1ccc(-n2cc(-c3ccc(F)cc3)[n+]3c2SCCC3)cc1", "activity change, negative = cytotoxicity": "-20.7% [at 57.5 µM]"},
      {"compound": "Cc1c(N=C2N=C(NC(=O)c3ccc(F)cc3)c3ccccc32)c(=O)n(-c2ccccc2)n1C", "activity change, negative = cytotoxicity": "-23.7%"},
      {"compound": "C=CCn1c(COc2ccccc2)nnc1SCC(=O)N/N=C/c1cc(Cl)ccc1O", "activity change, negative = cytotoxicity": "-24.6% [at 57.5 µM]"},
      {"compound": "O=[N+]([O-])c1ccc(/C=N/N=C/c2ccc([N+](=O)[O-])o2)o1", "Potency": "7.94 µM (active)"},
      {"compound": "O=C(O)COc1ccc2oc3ccccc3c2c1", "activity change, negative = cytotoxicity": "7.02%"},
      {"compound": "O=C(/C=C\\c1ccco1)Nc1nc(-c2ccc3ccccc3c2)cs1", "activity change, negative = cytotoxicity": "-19.3%"},
      {"compound": "CC(C)CC(NC(=O)c1ccc(Cl)cc1)C(=O)OCC(=O)c1ccc2c(c1)NC(=O)CO2", "note": "(stereo not drawn)", "Potency": "28.2 µM (active)"},
      {"compound": "O=C(CCN1C(=O)C2CC=CCC2C1=O)Nc1nc(-c2ccc(F)c(F)c2)cs1", "note": "(stereo not drawn)", "activity change, negative = cytotoxicity": "-16.4% [at 57.5 µM]"},
      {"compound": "CCN(CC)CCCNc1nc2ccccc2c2nc(-c3ccncc3)nn12", "Potency": "25.1 µM (active)"},
      {"compound": "COc1ccc(Cn2c(O)c(/C=N/NC(=O)c3cccnc3)c3ccccc3c2=O)cc1", "activity change, negative = cytotoxicity": "15.3% [at 57.5 µM]"},
      {"compound": "CCOC(=O)c1c(-c2ccccc2)oc2ccc(OCC(=O)NN)cc12", "activity change, negative = cytotoxicity": "-25.4% [at 57.5 µM]"},
      {"compound": "O=C(NN=C1CCCC1)c1cc(-c2ccc(F)cc2)nc2ccccc12", "activity change, negative = cytotoxicity": "-13.9% [at 57.5 µM]"},
      {"compound": "Cn1c(SCc2ccc(C(C)(C)C)cc2)nnc1C1COc2ccccc2O1", "note": "(stereo not drawn)", "activity change, negative = cytotoxicity": "-21.7%"},
      {"compound": "Cc1ccc(S(=O)(=O)Nc2cc(Cl)c(O)c3ncccc23)cc1", "Potency": "10 µM (active)"},
      {"compound": "CCn1c2ccccc2c2cc(NC(=O)COC(=O)Cc3cn4ccsc4n3)ccc21", "activity change, negative = cytotoxicity": "-4.46%"},
      {"compound": "CCN1CC2=C(OC(N)=C(C#N)C2c2cccs2)/C(=C\\c2cccs2)C1", "note": "(stereo not drawn)", "activity change, negative = cytotoxicity": "-21.6%"},
      {"compound": "CN1CCN(c2cc(-c3cc(O)c4ncccc4c3)ccn2)CC1", "Potency": "31.6 µM (active)"},
      {"compound": "O=C(CN1CCCc2ccccc21)N/N=C/c1ccccc1O", "activity change, negative = cytotoxicity": "-21.2%"},
      {"compound": "CCCCC(=O)NC(c1ccc(Cl)cc1Cl)c1ccc2cccnc2c1O", "note": "(stereo not drawn)", "activity change, negative = cytotoxicity": "-18.5%"},
      {"compound": "Cc1nc2ncnn2c(N2CCN(c3cccc(C(F)(F)F)c3)CC2)c1C", "activity change, negative = cytotoxicity": "-26.9%"},
      {"compound": "O=[N+]([O-])c1c(Nc2ccccn2)cc(Cl)c2nonc12", "Potency": "11.2 µM (active)"},
      {"compound": "Cn1c(/C=C/c2ccc(Cl)cc2Cl)c([N+](=O)[O-])c(=O)n(C)c1=O", "Potency": "22.4 µM (active)"},
      {"compound": "COCCCNCCCOc1ccc(Cl)cc1C(C)(C)C", "Potency": "35.5 µM (active)"},
      {"compound": "COc1ccc(C(NC(C)=O)c2cc(Cl)c3cccnc3c2O)cc1OC", "note": "(stereo not drawn)", "Potency": "10 µM (active)"},
      {"compound": "OC(CNCCc1ccccc1)COc1ccc(OCC(O)CNCCc2ccccc2)cc1", "note": "(stereo not drawn)", "Potency": "22.4 µM (active)"},
      {"compound": "Cc1ccc2nc(NNC(=O)c3ccc(S(=O)(=O)N4CCc5ccccc5C4)cc3)sc2c1", "Potency": "10 µM (active)"},
      {"compound": "COc1ccc(/C=N/Nc2cc(N3CCCC3)nc(N3CCCC3)n2)cc1", "Potency": "3.16 µM (active)"},
      {"compound": "CN(C)CCNc1ncnc2c1sc1nc(N3CCOCC3)c3c(c12)CC(C)(C)SC3", "Potency": "22.4 µM (active)"},
      {"compound": "CCn1c(CCC(=O)Nc2nc3c(s2)CCCC3)nc2cc(S(=O)(=O)N(C)C)ccc21", "activity change, negative = cytotoxicity": "-6.64%"},
      {"compound": "Cc1cc(C)n(CCC(=O)N/N=C/c2ccc(O)cc2O)n1", "activity change, negative = cytotoxicity": "-14.6%"},
      {"compound": "Cc1cc(O)c(C(C)C)cc1N=Cc1ccccc1[N+](=O)[O-]", "activity change, negative = cytotoxicity": "-7.78% [at 57.5 µM]"},
      {"compound": "COc1cccc(-c2nc(N3CCN(C)CC3)c3ccccc3n2)c1O", "activity change, negative = cytotoxicity": "-15.2%"},
      {"compound": "CC(NC(=O)Nc1cccc([N+](=O)[O-])c1)(C(F)(F)F)C(F)(F)F", "activity change, negative = cytotoxicity": "-28.5% [at 57.5 µM]"},
      {"compound": "O=C(CNC(=O)c1ccccc1O)N/N=C/c1cc(Br)ccc1OC(=O)/C=C/c1ccco1", "activity change, negative = cytotoxicity": "-4.41%"},
      {"compound": "Cc1cc([N+](=O)[O-])nn1Cc1ccc(C(=O)N/N=C/c2ccc(O)cc2O)cc1", "Potency": "10 µM (active)"},
      {"compound": "Nc1ccc(OC(=O)Nc2ccc(O)cc2)cc1", "activity change, negative = cytotoxicity": "-23.8% [at 57.5 µM]"},
      {"compound": "O=C(N/N=C\\c1c(O)ccc2ccccc12)c1ccc(S(=O)(=O)N2CCCCC2)cc1", "activity change, negative = cytotoxicity": "-12.7% [at 57.5 µM]"},
      {"compound": "COc1ccc(Nc2oc(COc3ccccc3OC)nc2C#N)cc1", "activity change, negative = cytotoxicity": "0.396%"},
      {"compound": "CCOC(=O)C1=CCN(S(=O)(=O)c2ccc(C)cc2)C1c1cccc(Cl)c1", "note": "(stereo not drawn)", "activity change, negative = cytotoxicity": "-25.1% [at 57.5 µM]"},
      {"compound": "O=C(Nc1ccc(Cl)c(Cl)c1)Nc1nnc(CSc2ccccc2)s1", "Potency": "2.51 µM (active)"},
      {"compound": "Oc1ccc(C2CNCc3sccc32)cc1O", "note": "(stereo not drawn)", "activity change, negative = cytotoxicity": "-19.8% [at 57.5 µM]"},
      {"compound": "Cc1ccc(-c2nc3cc(Br)cnc3nc2-c2ccc(C)cc2)cc1", "activity change, negative = cytotoxicity": "-4.19%"},
      {"compound": "O=C(CP(=O)(c1ccccc1)c1ccccc1)N/N=C/c1cc(Br)cc(Br)c1O", "activity change, negative = cytotoxicity": "1.93%"},
      {"compound": "COc1cccc(N2CCN(c3nc(-c4ccccc4C)cc(=O)[nH]3)CC2)c1", "activity change, negative = cytotoxicity": "-27.9%"},
      {"compound": "Cc1cc(NC(c2cccnc2)c2ccc3cccnc3c2O)no1", "note": "(stereo not drawn)", "Potency": "8.91 µM (active)"},
      {"compound": "COc1ccc2nc(NC(=O)C3CCN(S(=O)(=O)c4cccs4)CC3)sc2c1", "activity change, negative = cytotoxicity": "-16.7%"},
      {"compound": "CCOC(=O)c1c2ccc(OCC(=O)N/N=C/c3ccc(C)cc3)cc2n2ccccc12", "activity change, negative = cytotoxicity": "-23% [at 57.5 µM]"},
      {"compound": "Cc1ccc(OCCNC(=O)c2cncc(Br)c2)cc1C", "activity change, negative = cytotoxicity": "-20.8% [at 57.5 µM]"},
      {"compound": "CCn1c(COc2ccccc2C)nnc1SCC(=O)N1CCN(c2ccccc2)CC1", "activity change, negative = cytotoxicity": "-30% [at 57.5 µM]"},
      {"compound": "O=C(Nc1cccc(Cl)c1)c1ccc2c(c1)SC1=NS(=O)(=O)CCN12", "activity change, negative = cytotoxicity": "-19.6%"},
      {"compound": "COc1cc2[nH]c(=O)n(CCCCCC(=O)N3CC=C(c4ccccc4)CC3)c(=O)c2cc1OC", "Potency": "3.16 µM (active)"},
      {"compound": "CCCCN1C(=O)/C(=C2/Sc3ccccc3N2C)S/C1=N\\c1ncn[nH]1", "activity change, negative = cytotoxicity": "-13.9% [at 57.5 µM]"},
      {"compound": "Nc1c(C(=O)NCc2ccccc2)c2nc3ccccc3nc2n1-c1ccc2c(c1)OCO2", "activity change, negative = cytotoxicity": "-23.9%"},
      {"compound": "O=C(c1cc(COc2cccc(C(F)(F)F)c2)on1)N1CCC(c2ccncc2)CC1", "activity change, negative = cytotoxicity": "-15.7%"},
      {"compound": "O=C(Nc1cccc(Br)c1)Oc1cccc2cccnc12", "activity change, negative = cytotoxicity": "-27.9% [at 57.5 µM]"}
    ]}
  ]
}
